Key:
Assay in all cases: log2 ratio of Biotin-Ahx-Ub-VS probe labelling (fragment/DMSO); higher = less target engagement (more negative = stronger competition), active = hit call of the paper (q ≤ 0.05, log2 ratio ≤ -1)
Settings in all cases: compound concentration: 200 uM; treatment time: 3 h
ALG13 = biological target: T1, ALG13 (UniProt Q9NP73)
T1 sequence (whole entry): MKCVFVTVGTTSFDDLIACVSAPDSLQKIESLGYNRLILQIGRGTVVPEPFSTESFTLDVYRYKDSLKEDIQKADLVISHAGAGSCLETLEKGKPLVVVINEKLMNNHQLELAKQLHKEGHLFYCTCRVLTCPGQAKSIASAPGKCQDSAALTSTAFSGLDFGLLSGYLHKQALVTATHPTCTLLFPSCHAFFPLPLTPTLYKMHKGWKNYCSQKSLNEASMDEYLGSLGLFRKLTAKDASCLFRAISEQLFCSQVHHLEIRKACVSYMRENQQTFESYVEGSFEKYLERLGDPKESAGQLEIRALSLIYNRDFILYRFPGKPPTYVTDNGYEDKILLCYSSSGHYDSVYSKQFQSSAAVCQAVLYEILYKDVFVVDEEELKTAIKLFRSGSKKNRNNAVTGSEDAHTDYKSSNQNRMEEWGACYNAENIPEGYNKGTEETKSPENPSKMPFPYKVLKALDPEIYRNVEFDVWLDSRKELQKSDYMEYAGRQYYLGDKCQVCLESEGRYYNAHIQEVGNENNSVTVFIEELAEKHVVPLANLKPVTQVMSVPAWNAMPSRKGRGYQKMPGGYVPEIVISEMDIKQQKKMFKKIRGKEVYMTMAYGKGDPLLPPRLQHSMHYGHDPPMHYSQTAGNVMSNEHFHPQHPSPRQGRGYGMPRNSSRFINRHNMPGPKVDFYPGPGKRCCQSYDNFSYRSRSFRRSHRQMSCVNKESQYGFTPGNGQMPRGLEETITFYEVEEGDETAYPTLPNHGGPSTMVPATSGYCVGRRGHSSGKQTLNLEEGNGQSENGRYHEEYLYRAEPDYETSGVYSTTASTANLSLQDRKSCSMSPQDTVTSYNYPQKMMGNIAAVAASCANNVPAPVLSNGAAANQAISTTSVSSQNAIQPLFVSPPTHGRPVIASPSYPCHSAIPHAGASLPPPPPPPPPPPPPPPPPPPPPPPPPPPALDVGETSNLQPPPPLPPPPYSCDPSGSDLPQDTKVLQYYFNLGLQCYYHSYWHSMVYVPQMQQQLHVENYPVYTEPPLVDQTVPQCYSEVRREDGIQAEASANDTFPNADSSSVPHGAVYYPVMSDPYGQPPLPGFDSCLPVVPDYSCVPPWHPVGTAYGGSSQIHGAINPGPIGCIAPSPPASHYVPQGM
In short: (§1)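 Fragment (200 µM) or vehicle was incubated for 3 h with triplicate HEK293T lysate samples of 495 µg, which were then treated with Biotin-Ahx-Ub-VS at 0.5 µM final for 1 h. Labelled DUBs were enriched on NeutrAvidin, digested with LysC and trypsin, and analysed by diaPASEF LC-MS/MS. Values are average log2 fragment/vehicle ratios from an unpaired t-test on global-median-normalised Spectronaut label-free quantities, using proteins with ≥2 unique peptides.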

ATXN3 = ATXN3 (UniProt P54252)
Sequence of ATXN3 (P54252 whole entry): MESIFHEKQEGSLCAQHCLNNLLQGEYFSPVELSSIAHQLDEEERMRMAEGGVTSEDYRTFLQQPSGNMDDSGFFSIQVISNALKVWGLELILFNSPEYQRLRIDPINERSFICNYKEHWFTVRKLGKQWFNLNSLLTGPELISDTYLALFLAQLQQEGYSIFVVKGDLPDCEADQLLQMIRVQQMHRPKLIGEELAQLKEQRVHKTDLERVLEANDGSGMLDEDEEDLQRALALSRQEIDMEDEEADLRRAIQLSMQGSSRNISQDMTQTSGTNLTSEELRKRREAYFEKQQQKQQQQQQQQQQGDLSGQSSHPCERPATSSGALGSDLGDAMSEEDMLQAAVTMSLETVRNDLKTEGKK
In short: as §1

BAP1 = biological target: T2, BAP1 (UniProt Q92560)
T2 sequence (whole entry): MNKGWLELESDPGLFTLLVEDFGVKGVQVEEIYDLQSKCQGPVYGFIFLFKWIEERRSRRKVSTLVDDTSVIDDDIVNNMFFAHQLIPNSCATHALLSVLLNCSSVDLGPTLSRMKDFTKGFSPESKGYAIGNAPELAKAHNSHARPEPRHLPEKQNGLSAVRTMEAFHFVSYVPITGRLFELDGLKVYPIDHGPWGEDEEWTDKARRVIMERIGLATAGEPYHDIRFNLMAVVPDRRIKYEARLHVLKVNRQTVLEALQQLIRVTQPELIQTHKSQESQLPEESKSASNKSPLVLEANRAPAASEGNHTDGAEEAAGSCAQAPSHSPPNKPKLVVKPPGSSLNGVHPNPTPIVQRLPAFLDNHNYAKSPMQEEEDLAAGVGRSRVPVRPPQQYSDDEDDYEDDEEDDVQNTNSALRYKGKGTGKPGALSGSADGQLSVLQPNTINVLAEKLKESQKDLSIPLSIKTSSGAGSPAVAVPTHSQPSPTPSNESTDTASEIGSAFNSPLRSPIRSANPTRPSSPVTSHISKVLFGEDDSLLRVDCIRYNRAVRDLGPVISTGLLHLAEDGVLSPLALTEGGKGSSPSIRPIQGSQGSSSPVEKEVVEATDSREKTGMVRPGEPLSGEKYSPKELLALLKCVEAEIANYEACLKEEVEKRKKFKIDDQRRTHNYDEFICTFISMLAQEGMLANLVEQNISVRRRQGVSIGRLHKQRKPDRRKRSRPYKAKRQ
In short: as §1

EIF3F = EIF3F (UniProt O00303)
Sequence of EIF3F (O00303 whole entry): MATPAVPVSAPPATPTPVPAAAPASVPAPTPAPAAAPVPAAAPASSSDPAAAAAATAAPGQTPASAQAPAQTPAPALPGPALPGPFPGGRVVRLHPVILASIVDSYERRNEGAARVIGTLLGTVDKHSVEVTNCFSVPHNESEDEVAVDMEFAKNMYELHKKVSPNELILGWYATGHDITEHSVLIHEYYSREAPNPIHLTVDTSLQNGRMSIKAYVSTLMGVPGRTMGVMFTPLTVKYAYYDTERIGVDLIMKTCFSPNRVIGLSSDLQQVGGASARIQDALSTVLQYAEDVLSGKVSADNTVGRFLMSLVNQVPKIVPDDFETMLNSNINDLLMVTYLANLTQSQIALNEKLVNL
In short: as §1

EIF3H = EIF3H (UniProt O15372)
Sequence of EIF3H (O15372 whole entry): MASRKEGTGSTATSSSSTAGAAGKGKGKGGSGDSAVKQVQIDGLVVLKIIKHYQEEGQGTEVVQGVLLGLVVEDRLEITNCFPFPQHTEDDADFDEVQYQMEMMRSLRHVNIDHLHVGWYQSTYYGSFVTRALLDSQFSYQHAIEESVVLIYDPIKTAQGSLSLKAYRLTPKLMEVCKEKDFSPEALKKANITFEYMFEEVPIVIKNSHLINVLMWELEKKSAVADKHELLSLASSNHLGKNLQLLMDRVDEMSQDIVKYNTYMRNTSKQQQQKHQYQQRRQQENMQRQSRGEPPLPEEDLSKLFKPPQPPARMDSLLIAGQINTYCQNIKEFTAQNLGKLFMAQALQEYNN
In short: as §1

FAM105A = biological target: T3, FAM105A (UniProt Q9NUU6)
T3 sequence (whole entry): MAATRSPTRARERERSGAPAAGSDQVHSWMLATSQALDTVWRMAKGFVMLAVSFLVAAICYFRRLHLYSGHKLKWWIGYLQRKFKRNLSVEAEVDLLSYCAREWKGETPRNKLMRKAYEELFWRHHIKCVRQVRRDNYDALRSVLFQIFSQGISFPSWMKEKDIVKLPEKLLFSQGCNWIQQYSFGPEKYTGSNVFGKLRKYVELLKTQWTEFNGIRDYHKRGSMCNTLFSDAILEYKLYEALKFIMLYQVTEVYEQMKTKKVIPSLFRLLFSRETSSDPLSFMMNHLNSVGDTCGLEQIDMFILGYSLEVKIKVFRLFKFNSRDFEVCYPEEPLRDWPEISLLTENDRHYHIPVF
In short: as §1

OTUB1 = OTUB1 (UniProt Q96FW1)
Sequence of OTUB1 (Q96FW1 whole entry): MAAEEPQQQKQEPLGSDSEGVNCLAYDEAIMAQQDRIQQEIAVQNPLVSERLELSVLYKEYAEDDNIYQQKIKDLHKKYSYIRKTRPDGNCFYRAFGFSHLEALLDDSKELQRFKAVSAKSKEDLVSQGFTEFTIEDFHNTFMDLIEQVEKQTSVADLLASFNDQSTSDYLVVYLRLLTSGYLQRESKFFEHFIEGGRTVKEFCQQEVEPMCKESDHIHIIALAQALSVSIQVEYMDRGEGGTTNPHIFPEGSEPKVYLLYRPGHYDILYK
In short: as §1

OTUD4 = biological target: T4, OTUD4 (UniProt Q01804)
T4 sequence (whole entry): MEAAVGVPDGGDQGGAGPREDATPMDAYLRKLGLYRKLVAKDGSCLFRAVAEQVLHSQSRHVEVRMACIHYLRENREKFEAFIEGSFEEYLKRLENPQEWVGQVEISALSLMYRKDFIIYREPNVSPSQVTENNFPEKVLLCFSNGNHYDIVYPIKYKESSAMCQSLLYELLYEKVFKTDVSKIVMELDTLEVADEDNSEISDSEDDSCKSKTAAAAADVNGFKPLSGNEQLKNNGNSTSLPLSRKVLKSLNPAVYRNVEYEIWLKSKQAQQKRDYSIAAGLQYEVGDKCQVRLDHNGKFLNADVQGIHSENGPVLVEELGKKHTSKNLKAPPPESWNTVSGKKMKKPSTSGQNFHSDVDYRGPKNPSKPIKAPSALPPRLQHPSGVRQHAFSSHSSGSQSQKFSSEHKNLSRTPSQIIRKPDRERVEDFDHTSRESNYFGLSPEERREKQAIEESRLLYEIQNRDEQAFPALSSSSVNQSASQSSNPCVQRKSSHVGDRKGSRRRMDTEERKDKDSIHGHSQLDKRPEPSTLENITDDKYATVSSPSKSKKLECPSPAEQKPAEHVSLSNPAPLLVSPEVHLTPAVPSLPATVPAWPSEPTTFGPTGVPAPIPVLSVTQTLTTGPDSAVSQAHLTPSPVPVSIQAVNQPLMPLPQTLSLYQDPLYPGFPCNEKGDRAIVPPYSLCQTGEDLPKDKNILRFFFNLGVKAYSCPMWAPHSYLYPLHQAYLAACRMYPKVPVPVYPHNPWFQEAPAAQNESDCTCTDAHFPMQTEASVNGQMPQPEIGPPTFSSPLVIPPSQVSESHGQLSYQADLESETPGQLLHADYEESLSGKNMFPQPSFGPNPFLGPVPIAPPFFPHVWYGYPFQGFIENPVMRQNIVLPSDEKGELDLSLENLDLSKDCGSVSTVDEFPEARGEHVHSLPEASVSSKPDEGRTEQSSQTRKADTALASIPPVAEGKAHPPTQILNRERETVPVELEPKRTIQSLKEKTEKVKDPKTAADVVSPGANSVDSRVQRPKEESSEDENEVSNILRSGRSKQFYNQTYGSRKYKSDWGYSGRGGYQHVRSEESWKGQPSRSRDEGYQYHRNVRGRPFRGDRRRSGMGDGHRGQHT
In short: as §1

OTUD5 = biological target: T5, OTUD5 (UniProt Q96G74)
T5 sequence (whole entry): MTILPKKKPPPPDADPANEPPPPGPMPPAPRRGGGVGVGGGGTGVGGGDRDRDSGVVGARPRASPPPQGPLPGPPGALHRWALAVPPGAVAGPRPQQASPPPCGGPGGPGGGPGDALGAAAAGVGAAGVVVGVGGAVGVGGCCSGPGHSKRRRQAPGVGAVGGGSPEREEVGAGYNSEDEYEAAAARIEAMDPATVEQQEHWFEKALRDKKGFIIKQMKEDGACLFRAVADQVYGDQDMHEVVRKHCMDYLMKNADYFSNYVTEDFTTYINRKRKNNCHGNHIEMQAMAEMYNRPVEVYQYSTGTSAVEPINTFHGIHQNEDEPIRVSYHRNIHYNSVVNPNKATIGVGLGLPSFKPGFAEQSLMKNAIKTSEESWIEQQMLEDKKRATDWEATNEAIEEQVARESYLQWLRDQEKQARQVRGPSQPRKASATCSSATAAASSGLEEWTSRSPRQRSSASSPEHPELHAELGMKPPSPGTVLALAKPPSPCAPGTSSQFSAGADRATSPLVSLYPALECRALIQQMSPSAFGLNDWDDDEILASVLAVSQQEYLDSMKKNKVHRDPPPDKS
In short: as §1

Measured: log2 ratio of Biotin-Ahx-Ub-VS probe labelling

Cc1ccc(CN(C)C(=O)CCl)o1
inactive: ALG13 0.042 | ATXN3 -0.103 | BAP1 -0.4 | EIF3F -0.0182 | EIF3H -0.047 | FAM105A 0.277 | OTUB1 0.103 | OTUD4 0.05 | OTUD5 -0.308

— the supplement of paper PMC11732987, “Enantioselective OTUD7B fragment discovery through chemoproteomics screening and high-throughput optimisation” (Communications Chemistry, 2025)
